Inconclusive results are not listed. The source made the active and inactive calls. Unless noted, the call rests on the fitted dose curve; in most records, active means well fitted curve in the direction sought with a large enough effect; inconclusive means small, poorly fitted or top-dose-only effect, or another doubt; inactive means no such curve, though single readings can be large; an effect the other way counts as inactive or inconclusive.
Assays:
[1] = target: Lysosomal acid glucosylceramidase (Homo sapiens) (UniProt P04062); test: Glucocerebrosidase-p2 (AID 348; in the data active means potency below about 10 µM; further: potency means the concentration at half of the fitted maximal effect); conditions: purified GBA, blue fluorogenic substrate, 40 min
Outline: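 Normal human glucocerebrosidase (0.2 nM) with blue fluorogenic substrate (80 uM final) in citrate/phosphate pH 5.9 with 10mM sodium taurocholate, 0.01% tween-20; 40 min RT, NaOH/glycine stop; fluorescence Ex 365/Em 440; AC50 from a titration from 0.6 nM upwards.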

[2] = target: Cytochrome P450 1A2 (Homo sapiens) (UniProt P05177); test: p450-cyp1a2 (AID 410; calls by dose curve; further: potency means the concentration at half of the fitted maximal effect;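 on activity change, negative = inhibition: -100% = full effect of reference inhibitor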); conditions: recombinant CYP1A2, luciferin-ME demethylation, luminescence; series mostly up to 57 µM
Outline: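 O-Demethylation of luciferin 6' methyl ether by human CYP1A2 is monitored as luciferase luminescence. Substrate sits at Km (100uM); enzyme is 20nM. Values are scaled to 57 uM furafylline as maximal inhibition.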

[3] = NFAT Signaling Pathway (AID 444; active means well fitted curve in either direction with a large enough effect, not every such curve was filed as active;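 further: carbachol stimulus at about its EC50 of 1 µM final; on the % scale 0 is the no-effect control and ±100 the full control effect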); conditions: Jurkat NFAT-bla M1, carbachol, beta-lactamase ratio, 5 h; at 7.69 µM (top of the series) unless noted
Outline: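 Jurkat cells carrying an NFAT-driven β-lactamase reporter and co-transfected muscarinic M1 receptor were treated with compound plus carbachol (1 uM final, an EC50 level) for 5 h at 37 °C. CCF4 loading followed for 1 h at RT; 460/530 nm ratio gave %activity.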

[4] = Stat Signaling Pathway (AID 446; active means well fitted curve in either direction with a large enough effect, not every such curve was filed as active;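 further: ME-180 cervical cancer cells given 40 pM IL-6 alongside compound; SIE-controlled beta-lactamase reporter measured as 460/530 nm FRET emission ratio; on the % scale 0 is the no-effect control and ±100 the full control effect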); conditions: ME-180 SIE beta-lactamase reporter, IL-6 stimulated, 5 h; at 7.69 µM (top of the series) unless noted
Outline: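 Overnight-plated ME-180 cells bearing a STAT Inducible Element beta-lactamase reporter; 5 h co-exposure to compound and 40 pM IL-6; values normalized to 300 pM IL-6 and 125 nM JAK inhibitor controls.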

[5] = target: Glucocorticoid receptor (Homo sapiens) (UniProt P04150); test: GR-GFP Redistribution (AID 450;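 active means compounds whose dose series gives a full or clear partial fitted curve of increased nuclear translocation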; further: potency means the concentration at half of the fitted maximal effect); conditions: U2OS GR-GFP nuclear translocation, laser cytometry, 2 h
[6] = target: Glucocorticoid receptor (Homo sapiens) (UniProt P04150); test: GR-EFC Redistribution (AID 451; calls by dose curve; further: potency means the concentration at half of the fitted maximal effect); conditions: CHO-K1 GR-EFC translocation, beta-gal luminescence, 2 h
Outline: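 CHO-K1 cells stably expressing nuclear-localized β-gal enzyme acceptor and GR fused C-terminally to the enzyme donor fragment; ligand-driven nuclear translocation restores β-gal by complementation. Compounds titrated up to 46 uM final, 2 h at 37 °C; luminescence read.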

[7] = target: Mitogen-activated protein kinase 10 (Mus musculus) (UniProt Q61831); test: JNK3 AlphaScreen Assay (AID 530; active means well fitted curve in either direction with a large enough effect, not every such curve was filed as active;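 further: kinase came from lysate of stimulated human HepG2 cells; signal reports phosphorylation of biotinylated GST-cJun 1-79 at Ser73 with 10 µM ATP; on the % scale 0 is the no-effect control and ±100 the full control effect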); conditions: JNK3 lysate, c-Jun phosphorylation; series mostly up to 57.1 µM
Outline: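 Phosphorylation of biotinylated GST-cJun(1-79) at Ser73 is measured by AlphaScreen proximity luminescence. Enzyme is JNK3 in HepG2 lysates activated with interleukin-1beta and tumor necrosis factor alpha; ATP is 10 uM final.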

[8] = target: Cytochrome P450 2C9 (Homo sapiens) (UniProt P11712); test: qHTS Assay for Inhibitors and Substrates of Cytochrome P450 2C9 (AID 883); conditions: recombinant CYP2C9, luciferin-H luminescence, 60 min; series mostly up to 57.1 µM; further: on the % scale 0 is the no-effect control and ±100 the full control effect; nearly all actives have a fitted effect of over 60% in size
Outline: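 A luminogenic readout tracked human CYP2C9 (10nM) converting deoxyluciferin (100uM, at KM) in 25mM KPO4 during 60 min at 37C with regenerated NADPH. Values normalized to 57uM sulphaphenazole as complete inhibition.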

[9] = target: Cytochrome P450 3A4 (Homo sapiens) (UniProt P08684); test: qHTS Assay for Inhibitors and Substrates of Cytochrome P450 3A4 (AID 884); conditions: recombinant CYP3A4, Luciferin-PPXE luminescence; series mostly up to 57.1 µM; further: nearly all actives have a fitted effect of over 50% in size; further: potency means the concentration at half of the fitted maximal effect
Outline: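 Luminescent readout of luciferin produced by CYP3A4 (20 nM) dealkylation of Luciferin-PPXE, 25 uM (its KM). NADPH-driven reaction ran 60 min at RT after 10 min compound preincubation; data scaled to 57 uM ketoconazole as 100% inhibition.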

[10] = target: Cytochrome P450 3A4 (Homo sapiens) (UniProt P08684); test: qHTS Assay for Activators of Cytochrome P450 3A4 (AID 885); conditions: recombinant CYP3A4, Luciferin-PPXE luminescence, 60 min; series mostly up to 57.1 µM; further: nearly all actives have a fitted effect of over 65% in size
Outline: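 Using 20nM recombinant human CYP3A4 in potassium phosphate (200mM), substrate Luciferin-PPXE at 25uM, luminescent luciferin detection followed a 60-min RT NADPH reaction; data scaled to 57 uM ketoconazole.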

[11] = Confirmation and Secondary Assay for Modulators of Hemoglobin Beta Chain Splicing at IVS2 654 locus (AID 910); conditions: HeLa EGFP-654 splicing reporter, GFP fluorescence, 48 h; series mostly up to 38.3 µM;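 further: per-well total GFP intensity by laser scanning cytometry after 2-day treatment; % of control where 0% means no effect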
Outline: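 HeLa cells stably carrying EGFP interrupted by mutant beta-globin IVS2-654 intron (CMV-driven) were treated with compound for 2 days at 37C; corrected splicing was scored as total peak GFP intensity per well (488 nm excitation, 500-520 nm emission).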

[12] = Confirmation and Secondary Assay for Modulators of Hemoglobin Beta Chain Splicing at IVS2 705 locus (AID 930); conditions: HeLa EGFP-705 splicing reporter, GFP fluorescence, 48 h; series mostly up to 38.3 µM;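 further: HeLa cells stably expressing the EGFP-705 splicing reporter; GFP fluorescence per well restored by corrected splicing of the IVS2-705 intron in EGFP; % of control where 0% means no effect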
Outline: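 Fluorescence gain (488 nm laser, 500-520 nm PMT) reflects restored correct splicing of a mutant IVS2-705 intron inside EGFP in stably transfected HeLa cells after 2-day compound treatment.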

[13] = target: Ubiquitin carboxyl-terminal hydrolase 1 (Homo sapiens) (UniProt O94782); test: Inhibitors of USP1/UAF1: Pilot qHTS (AID 504865); conditions: purified USP1/UAF1, Ub-rhodamine cleavage fluorescence; series mostly up to 54.9 µM;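 further: rhodamine fluorescence freed from ubiquitin-rhodamine substrate followed over time; top concentration of the series differs between compounds; on the % scale 0 is the no-effect control and ±100 the full control effect; nearly all actives have a fitted effect of over 35% in size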
Outline: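 In 50mM HEPES pH 7.8 containing 0.5mM EDTA, 1mM TCEP, 0.1 mg/ml BSA and 0.01% Tween-20, 1nM USP1/UAF1 is exposed to compound for 15 min, then Ub-Rho (150nM final) is added and fluorescence is read over time.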

[14] = Primary qHTS for small molecule stabilizers of the endoplasmic reticulum resident proteome: Secreted ER Calcium Modulated Protein (SERCaMP) assay (AID 1508630); conditions: SH-SY5Y GLuc-SERCaMP (Gaussia luciferase released on ER calcium loss) secretion, thapsigargin, luminescence; series mostly up to 38.4 µM; further: on the % scale 0 is the no-effect control and ±100 the full control effect
Outline: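 The SH-SY5Y reporter protocol was run at 3 concentrations up to 38.3 uM (primary) or 11 concentrations (follow-up): 16 h compound, 100 nM thapsigargin for 4 h, then extracellular luciferase luminescence.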

[15] = qHTS Assay for Identification of Small Molecule Agonists for Hypoxia Response Element Signaling Pathway (AID 914; active means well fitted activation curve with a large enough effect in the signal ratio, with a control signal flat, not every such curve was filed as active; the % refers to the signal ratio; further: potency means the concentration at half of the fitted maximal effect); conditions: ME-180 HRE-bla reporter, beta-lactamase ratio, CoCl2, 17 h; activation: stronger effect = higher value
Outline: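 A beta-lactamase reporter under hypoxia response element control in ME-180 cells served as the system. Compound titrations plus EC50 CoCl2 ran 17 h at 37 degrees Celsius; AC50 values were fitted from %Activity.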

[16] = AP1 Signaling Pathway (AID 357; active means well fitted curve in either direction with a large enough effect, not every such curve was filed as active); conditions: ME-180 (cervical carcinoma) AP-1-bla reporter, EGF-induced, beta-lactamase ratio, 5 h; at 7.69 µM (top of the series) unless noted
Outline: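 A ratiometric CCF4 readout (405 nm excitation; 460 and 530 nm emission) quantified AP-1-driven beta-lactamase in ME-180 cells after 5 h with compound and EC50 EGF; AC50 values were derived for activators and inhibitors.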

[17] = target: 3',5'-cyclic-AMP phosphodiesterase 4B (Homo sapiens) (UniProt Q07343); test: qHTS Assay for Inhibitors of PDE-IV (AID 607; active means well fitted activation curve with a large enough effect in the main read-out, with a control signal flat, not every such curve was filed as active; further: % of control where 0% means no effect); conditions: HEK293 ACTOne CNG channel cells, membrane potential fluorescence; series mostly up to 22.9 µM
Outline: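 Live HEK293 cells with a modified cyclic nucleotide-gated (CNG) channel report intracellular cAMP via membrane-potential dye fluorescence (ex 535/em 590 nm). Endogenous PDE-IV was targeted. Compounds were tested at up to 22.9 uM final; RO 20-1724 100 uM served as control.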

[18] = target: Cytochrome P450 2C19 (Homo sapiens) (UniProt P33261); test: qHTS Assay for Inhibitors and Substrates of Cytochrome P450 2C19 (AID 899); conditions: recombinant CYP2C19, luciferin-H EGE luminescence; series mostly up to 57.1 µM; further: potency means the concentration at half of the fitted maximal effect; nearly all actives have a fitted effect of over 60% in size
Outline: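 NADPH-dependent conversion of Luciferin-H EGE (10uM, at KM) by 5nM enzyme in 50mM KPO4, 60 min at 37C following 10 min compound preincubation. Stopped with luciferin detection buffer; luminescence read after 20 min.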

Sequence of Glucocorticoid receptor (Homo sapiens) (P04150 whole entry, looked up, the tested form may be a part): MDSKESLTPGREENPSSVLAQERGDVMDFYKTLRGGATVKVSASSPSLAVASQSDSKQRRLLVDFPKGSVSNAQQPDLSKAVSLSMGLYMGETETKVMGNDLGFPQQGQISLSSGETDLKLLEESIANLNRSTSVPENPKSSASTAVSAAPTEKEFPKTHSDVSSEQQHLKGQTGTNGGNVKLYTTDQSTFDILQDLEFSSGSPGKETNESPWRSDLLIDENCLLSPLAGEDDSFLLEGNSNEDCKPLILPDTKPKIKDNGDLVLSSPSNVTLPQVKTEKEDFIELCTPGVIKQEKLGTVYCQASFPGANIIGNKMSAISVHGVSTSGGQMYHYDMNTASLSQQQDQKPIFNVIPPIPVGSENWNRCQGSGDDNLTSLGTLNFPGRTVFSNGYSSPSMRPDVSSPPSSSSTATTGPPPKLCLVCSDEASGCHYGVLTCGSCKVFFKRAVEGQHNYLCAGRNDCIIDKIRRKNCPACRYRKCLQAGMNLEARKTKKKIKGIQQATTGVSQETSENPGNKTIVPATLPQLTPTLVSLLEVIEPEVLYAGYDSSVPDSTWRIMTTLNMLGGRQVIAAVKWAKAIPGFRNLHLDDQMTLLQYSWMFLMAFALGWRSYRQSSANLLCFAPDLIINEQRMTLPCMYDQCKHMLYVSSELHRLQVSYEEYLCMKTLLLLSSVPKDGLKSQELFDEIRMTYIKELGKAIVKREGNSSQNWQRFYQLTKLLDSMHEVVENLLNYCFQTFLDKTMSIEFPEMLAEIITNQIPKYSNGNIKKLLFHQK
Sequence of Cytochrome P450 3A4 (Homo sapiens) (P08684 whole entry, looked up): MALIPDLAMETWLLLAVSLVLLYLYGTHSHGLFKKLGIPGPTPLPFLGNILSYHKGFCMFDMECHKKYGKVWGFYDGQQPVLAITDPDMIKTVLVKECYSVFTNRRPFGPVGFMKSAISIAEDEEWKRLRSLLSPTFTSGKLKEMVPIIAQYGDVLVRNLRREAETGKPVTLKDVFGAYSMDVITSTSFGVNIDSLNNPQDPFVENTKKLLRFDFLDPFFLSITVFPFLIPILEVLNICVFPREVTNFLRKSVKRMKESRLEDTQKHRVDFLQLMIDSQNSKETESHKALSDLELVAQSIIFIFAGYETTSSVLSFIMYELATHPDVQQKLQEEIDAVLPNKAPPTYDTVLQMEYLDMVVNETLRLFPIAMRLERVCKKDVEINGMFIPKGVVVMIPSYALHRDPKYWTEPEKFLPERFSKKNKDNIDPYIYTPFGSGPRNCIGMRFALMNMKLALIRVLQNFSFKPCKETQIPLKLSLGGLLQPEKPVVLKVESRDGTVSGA
Sequence of Cytochrome P450 1A2 (Homo sapiens) (P05177 whole entry, looked up): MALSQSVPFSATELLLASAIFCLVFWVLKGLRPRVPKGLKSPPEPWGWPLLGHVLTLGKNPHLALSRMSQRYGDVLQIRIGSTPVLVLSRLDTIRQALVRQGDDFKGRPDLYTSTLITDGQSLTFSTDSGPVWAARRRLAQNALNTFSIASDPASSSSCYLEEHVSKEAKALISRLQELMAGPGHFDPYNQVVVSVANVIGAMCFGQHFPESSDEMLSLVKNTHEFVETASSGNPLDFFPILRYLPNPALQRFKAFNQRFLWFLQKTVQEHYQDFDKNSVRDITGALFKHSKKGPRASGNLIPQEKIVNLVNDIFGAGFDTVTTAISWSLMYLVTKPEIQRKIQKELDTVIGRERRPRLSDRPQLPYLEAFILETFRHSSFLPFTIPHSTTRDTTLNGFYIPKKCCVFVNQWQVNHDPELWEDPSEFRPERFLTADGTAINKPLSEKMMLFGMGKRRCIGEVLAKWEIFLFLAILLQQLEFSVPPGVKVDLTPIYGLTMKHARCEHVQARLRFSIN
Sequence of 3',5'-cyclic-AMP phosphodiesterase 4B (Homo sapiens) (Q07343 whole entry, looked up): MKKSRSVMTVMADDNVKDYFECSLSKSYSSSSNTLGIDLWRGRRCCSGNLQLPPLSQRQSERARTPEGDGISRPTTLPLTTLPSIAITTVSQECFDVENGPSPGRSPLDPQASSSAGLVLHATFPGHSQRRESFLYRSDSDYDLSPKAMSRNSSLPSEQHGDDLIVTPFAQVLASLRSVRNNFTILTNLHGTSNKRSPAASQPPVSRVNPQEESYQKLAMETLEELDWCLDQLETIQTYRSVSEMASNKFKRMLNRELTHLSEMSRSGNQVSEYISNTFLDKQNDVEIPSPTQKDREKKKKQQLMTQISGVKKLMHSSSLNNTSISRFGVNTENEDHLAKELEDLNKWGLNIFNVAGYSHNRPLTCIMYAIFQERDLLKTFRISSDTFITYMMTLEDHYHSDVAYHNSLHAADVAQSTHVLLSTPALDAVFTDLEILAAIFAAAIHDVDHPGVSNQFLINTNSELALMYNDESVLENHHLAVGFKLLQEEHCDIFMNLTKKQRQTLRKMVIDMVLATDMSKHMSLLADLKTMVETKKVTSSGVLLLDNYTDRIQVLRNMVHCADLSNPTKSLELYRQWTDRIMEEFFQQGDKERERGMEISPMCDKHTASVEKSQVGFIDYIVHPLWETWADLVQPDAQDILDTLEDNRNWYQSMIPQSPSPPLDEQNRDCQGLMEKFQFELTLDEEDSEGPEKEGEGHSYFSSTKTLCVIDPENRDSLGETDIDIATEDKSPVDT
Sequence of Lysosomal acid glucosylceramidase (Homo sapiens) (P04062 whole entry, looked up): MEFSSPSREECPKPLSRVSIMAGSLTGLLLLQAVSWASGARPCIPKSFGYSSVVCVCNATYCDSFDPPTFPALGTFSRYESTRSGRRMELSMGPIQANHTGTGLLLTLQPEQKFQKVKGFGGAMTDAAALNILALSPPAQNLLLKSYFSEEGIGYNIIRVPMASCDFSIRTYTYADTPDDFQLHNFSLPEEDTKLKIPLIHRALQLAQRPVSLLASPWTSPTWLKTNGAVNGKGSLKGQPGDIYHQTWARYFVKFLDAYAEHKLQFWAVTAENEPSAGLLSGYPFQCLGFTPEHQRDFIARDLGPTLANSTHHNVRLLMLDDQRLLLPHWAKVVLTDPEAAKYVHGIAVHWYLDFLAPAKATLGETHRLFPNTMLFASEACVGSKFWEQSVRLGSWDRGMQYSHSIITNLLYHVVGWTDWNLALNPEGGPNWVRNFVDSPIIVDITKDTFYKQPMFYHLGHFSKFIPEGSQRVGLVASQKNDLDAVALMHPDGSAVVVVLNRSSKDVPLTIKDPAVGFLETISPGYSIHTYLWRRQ
Sequence of Cytochrome P450 2C9 (Homo sapiens) (P11712 whole entry, looked up): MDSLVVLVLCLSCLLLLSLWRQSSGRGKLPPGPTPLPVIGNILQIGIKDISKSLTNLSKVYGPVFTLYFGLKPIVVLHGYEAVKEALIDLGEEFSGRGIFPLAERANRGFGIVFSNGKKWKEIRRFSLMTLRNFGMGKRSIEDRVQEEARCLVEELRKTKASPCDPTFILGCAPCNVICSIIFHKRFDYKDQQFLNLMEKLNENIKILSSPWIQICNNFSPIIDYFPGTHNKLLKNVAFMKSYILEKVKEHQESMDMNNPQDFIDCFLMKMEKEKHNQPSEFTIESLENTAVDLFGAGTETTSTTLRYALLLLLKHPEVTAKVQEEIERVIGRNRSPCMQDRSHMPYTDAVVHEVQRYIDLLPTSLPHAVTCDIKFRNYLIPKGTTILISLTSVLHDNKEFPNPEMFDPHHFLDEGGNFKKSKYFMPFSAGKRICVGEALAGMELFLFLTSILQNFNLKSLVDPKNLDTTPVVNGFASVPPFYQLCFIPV
Sequence of Ubiquitin carboxyl-terminal hydrolase 1 (Homo sapiens) (O94782 whole entry, looked up): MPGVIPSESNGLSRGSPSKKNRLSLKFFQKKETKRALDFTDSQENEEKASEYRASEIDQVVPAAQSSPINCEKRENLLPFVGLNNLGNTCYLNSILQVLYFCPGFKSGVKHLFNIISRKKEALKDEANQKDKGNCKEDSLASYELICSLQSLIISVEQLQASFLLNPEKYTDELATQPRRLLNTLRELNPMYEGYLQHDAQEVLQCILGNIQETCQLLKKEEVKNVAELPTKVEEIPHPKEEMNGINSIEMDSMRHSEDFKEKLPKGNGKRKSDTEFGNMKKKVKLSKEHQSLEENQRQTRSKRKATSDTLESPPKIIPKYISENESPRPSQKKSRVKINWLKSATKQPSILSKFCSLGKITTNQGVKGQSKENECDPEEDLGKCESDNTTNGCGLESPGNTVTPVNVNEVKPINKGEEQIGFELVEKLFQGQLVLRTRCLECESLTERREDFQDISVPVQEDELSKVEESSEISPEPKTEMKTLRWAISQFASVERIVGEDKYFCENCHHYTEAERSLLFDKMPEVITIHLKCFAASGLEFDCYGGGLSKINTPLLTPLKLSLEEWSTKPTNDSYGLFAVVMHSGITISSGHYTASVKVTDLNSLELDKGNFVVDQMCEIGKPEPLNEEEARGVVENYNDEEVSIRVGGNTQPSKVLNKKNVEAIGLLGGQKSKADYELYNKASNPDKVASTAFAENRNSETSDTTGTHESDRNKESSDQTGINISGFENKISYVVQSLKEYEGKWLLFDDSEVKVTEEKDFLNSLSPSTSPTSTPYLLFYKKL
Sequence of Cytochrome P450 2C19 (Homo sapiens) (P33261 whole entry, looked up): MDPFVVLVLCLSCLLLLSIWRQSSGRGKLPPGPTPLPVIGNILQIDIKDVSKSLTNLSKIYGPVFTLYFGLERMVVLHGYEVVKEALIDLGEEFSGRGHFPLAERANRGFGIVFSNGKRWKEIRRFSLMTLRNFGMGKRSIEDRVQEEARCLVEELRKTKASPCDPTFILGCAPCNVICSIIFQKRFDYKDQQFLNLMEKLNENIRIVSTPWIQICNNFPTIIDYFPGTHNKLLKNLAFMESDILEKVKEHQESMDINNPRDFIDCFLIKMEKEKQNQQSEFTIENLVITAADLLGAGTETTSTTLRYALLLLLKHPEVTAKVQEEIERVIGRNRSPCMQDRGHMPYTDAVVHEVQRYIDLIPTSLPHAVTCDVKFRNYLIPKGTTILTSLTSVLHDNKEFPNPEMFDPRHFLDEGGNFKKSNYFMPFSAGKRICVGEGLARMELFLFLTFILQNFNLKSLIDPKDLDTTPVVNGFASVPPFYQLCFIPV

COc1ccc(CNc2nc(-c3ccccc3CN(C)C)nc3ccccc23)c(OC)c1
inactive: Potency [1] > 11.4 µM | activity change, negative = inhibition [3] -28% | activity, negative = inhibition [4] -17.2% | Potency [5] > 46 µM | Potency [6] > 46 µM | Potency [7] | activity change, negative = inhibition [8] 25.6% [at 2.29 µM] | Potency [10] | Potency [11] | outcome [12] | Potency [13] | outcome [14]
active: Potency [2] 10 µM | Potency [9] 7.94 µM

COc1ccc(Oc2ncc3nc(-c4cccs4)c(=O)n(Cc4cccc(OC)c4)c3n2)cc1
inactive: Potency [1] > 11.4 µM | Potency [2] | activity change, negative = inhibition [3] -5.95% | Potency [5] > 9.22 µM | Potency [6] > 46 µM | Potency [10] | outcome [14]
active: Potency [9] 3.98 µM | Potency [15] 3.16 µM

CCNc1ncc2nc(-c3cc(F)cc(F)c3)c(=O)n(Cc3cccs3)c2n1
active: Potency [2] 5.01 µM | activity, negative = inhibition [4] 135% [activator] | Potency [15] 0.794 µM
inactive: Potency [1] > 11.4 µM | Potency [5] > 9.22 µM | Potency [6] > 46 µM | Potency [7] | Potency [10] | outcome [14]

N#Cc1ccc(CN2CC3(CCN(C(=O)c4ccncc4)CC3)C2)cc1
inactive: Potency [1] > 11.4 µM | activity change, negative = inhibition [16] 9.93% | activity, negative = inhibition [4] 6.61% | Potency [7] | Potency [17] | Potency [10] | outcome [14]

O=C(c1csnn1)N1CCC2(CCCN(c3ccc(-c4ccccc4)cc3)C2)CC1
active: Potency [9] 7.94 µM
inactive: Potency [1] > 11.4 µM | Potency [2] | activity change, negative = inhibition [3] -15.8% | activity, negative = inhibition [4] 1.9% | Potency [6] > 46 µM | Potency [7] | Potency [17] | Potency [10] | outcome [14]

O=S(=O)(c1ccccc1)N1CCC2(CCN(c3ncccn3)CC2)CC1
inactive: Potency [1] > 11.4 µM | Potency [2] | activity change, negative = inhibition [3] -15.7% | activity, negative = inhibition [4] -15.6% | Potency [6] > 46 µM | Potency [7] | Potency [17] | Potency [10] | outcome [14]

COc1cccc(Cn2c(=O)c(-c3cccs3)nc3cnc(N4CCN(C)CC4)nc32)c1
active: Potency [2] 5.01 µM | activity change, negative = inhibition [3] 160% [activator]
inactive: Potency [1] > 11.4 µM | Potency [5] > 9.22 µM | Potency [6] > 46 µM | Potency [17] | Potency [8] | Potency [10] | outcome [14]

COc1ccc(-n2c(=O)c(-c3ccc(Cl)cc3)nc3cnc(N4CCOCC4)nc32)cc1
inactive: Potency [1] > 11.4 µM | activity change, negative = inhibition [3] 23.6% | Potency [5] > 9.22 µM | Potency [6] > 46 µM | Potency [7] | Potency [17] | outcome [14]
active: Potency [2] 15.8 µM | activity, negative = inhibition [4] 88.4% [activator] | Potency [15] 0.631 µM

Cn1c(=O)c(-c2ccccc2)nc2cnc(Oc3ccccc3)nc21
active: Potency [2] 2 µM
inactive: Potency [1] > 11.4 µM | activity change, negative = inhibition [3] 7.65% | activity, negative = inhibition [4] -0.677% | Potency [5] > 9.22 µM | Potency [6] > 46 µM | Potency [7] | Potency [17] | Potency [9] | outcome [14]

O=C(c1cnccn1)N1CCC[C@@]2(CCN(Cc3ccncc3)C2)C1
inactive: Potency [1] > 11.4 µM | activity change, negative = inhibition [3] 7.13% | activity, negative = inhibition [4] -5.95% | Potency [6] > 46 µM | Potency [7] | Potency [17] | Potency [10] | outcome [14]
active: Potency [2] 15.8 µM

O=C(c1ccco1)N1CCC2(CC1)CCN(c1ccccn1)CC2
inactive: Potency [1] > 11.4 µM | activity change, negative = inhibition [16] -7.81% | activity, negative = inhibition [4] -0.852% | Potency [6] > 46 µM | Potency [7] | Potency [17] | Potency [9] | outcome [14]

COc1ccc(C(=O)N2CCC3(CCCN(Cc4nccs4)C3)CC2)cc1
inactive: Potency [1] > 11.4 µM | activity change, negative = inhibition [16] -4.03% | activity, negative = inhibition [4] -4.62% | Potency [6] > 46 µM | Potency [7] | Potency [17] | Potency [10] | outcome [14]

Cc1cccc(CNc2cc(-c3ccc(N(C)C)cc3)ncn2)c1
inactive: Potency [1] > 11.4 µM | activity change, negative = inhibition [3] -5.57% | activity, negative = inhibition [4] -19.8% | Potency [5] > 46 µM | Potency [6] > 46 µM | Potency [7] | Potency [17] | Potency [10] | Potency [11] | outcome [12] | outcome [14]
active: Potency [2] 1 µM | Potency [9] 6.31 µM | Potency [18] 3.16 µM

O=C(Oc1ccccc1)N1CCC2(CC1)CCN(c1ccccn1)CC2
inactive: Potency [1] > 11.4 µM | activity change, negative = inhibition [16] -11.8% | activity, negative = inhibition [4] -7.33% | Potency [6] > 46 µM | Potency [7] | Potency [17] | Potency [9] | outcome [14]
